Screening data (PubChem)
The list is not random: actives were taken first. Their share in the collection is about 1.1%.
CIT2 TOR yeast = yeast TOR pathway CIT2-GFP modulation; S. cerevisiae CIT2-GFP strain, flow cytometry, 3 h; 100 means same as DMSO wells; GFP response vs DMSO, % at 10 µM; 320,000 tested, 0.065% active;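 active = GFP response relative to DMSO above a set limit, near the screen mean plus 3 SD, cut at about 150% in these data; inconclusive = Fewer than 70 cells measured for a yeast strain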;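 also: ratio of well median GFP fluorescence to mean of DMSO wells on the plate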
VLA-4 inh = inhibition in a human VLA-4 binding assay; VLA-4 expressing cells, ligand binding flow cytometry; inhibition, % (about 7 µM as worked out from the volumes in the protocol); 330,000 tested, 0.2% active; AID 2557; in the data active = inhibition above about 50%
MEP2 TOR yeast = yeast TOR pathway MEP2-GFP modulation | S. cerevisiae MEP2-GFP strain, flow cytometry GFP, 3 h; 100% = DMSO control level | GFP response vs DMSO, % at 10 µM | 330,000 tested, 0.51% active | AID 2016;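 active = GFP response versus DMSO above a set limit, roughly screen mean plus 3 SD, cut at about 180% in these data; inconclusive = fewer than 70 cells counted for a yeast strain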;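 also: median GFP fluorescence of the barcode-gated MEP2-GFP cells per well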
AGP1 TOR yeast = yeast TOR pathway AGP1-GFP modulation; S. cerevisiae AGP1-GFP multiplex flow cytometry, 3 h; GFP as percent of DMSO wells; GFP response vs DMSO, % at 10 µM; 320,000 tested, 0.02% active; AID 2066;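 active = GFP response relative to DMSO above a set limit, near screen average plus 3 SD, cut at about 150% in these data; inconclusive = fewer than 70 cells counted for the yeast strain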;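 also: median GFP channel fluorescence of the gated AGP1 strain per well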
RPL19A-GFP yeast = modulators of TOR pathway RPL19A-GFP in S. cerevisiae | S. cerevisiae RPL19A-GFP strain, flow cytometry, 3 h; active compounds read low | percent response vs DMSO, % at 10 µM | 330,000 tested, 0.3% active | AID 2025;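 active = percent response vs DMSO below 50%; inconclusive = fewer than 70 events counted for the yeast strain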;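 also: median channel GFP fluorescence of the barcoded RPL19A-GFP strain; ratio of sample median GFP to plate DMSO average so 100% = DMSO; lower means less RPL19A-GFP as with rapamycin TOR inhibition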
LAP4 TOR yeast = modulators of TOR pathway LAP4-GFP in S. cerevisiae; S. cerevisiae LAP4-GFP multiplex, flow cytometry GFP, 3 h; median GFP as percent of DMSO wells; GFP response vs DMSO, % at 10 µM; 320,000 tested, 0.34% active;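 active = GFP response vs DMSO above a set limit, about the screen mean plus 3 SD, cut at about 150% in these data; inconclusive = under 70 cell events counted for the yeast strain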
VLA-4 mod pick = human VLA-4 allosteric modulation in cherry picked compounds; inhibition, % at 6.7 µM; 1,300 tested, 2% active; U937 cells, HUTS-21 LIBS mAb binding, flow cytometry; LDV ligand present at threefold Kd; shares compounds with VLA-4 inh; in the data active = inhibition above about 40%;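 also: 0% = ligand without compound and 100% = no ligand background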
The depositor's hits bear a star; ? = inconclusive; . = no result given; [ ] = dose if it differs, or a comment.

SMILES	CIT2 TOR yeast	VLA-4 inh	MEP2 TOR yeast	AGP1 TOR yeast	RPL19A-GFP yeast	LAP4 TOR yeast	VLA-4 mod pick
NC(=O)c1ccccc1NS(=O)(=O)c1ccc(F)cc1	84.8	5.3	74.3	95.1	96.8	90.6	0.0
CCC(C)C(NC(=O)C(N)CC(C)C)C(=O)NC(CCC(=O)OCc1ccccc1)C(N)=O (centres undefined)	77.5	54.0*	89.3	80.6	118.2	81.5	5.3
O=C(CNC(=O)c1ccc(-c2ccccc2)cc1)OCc1c(Cl)cccc1Cl	98.2	52.5*	99.7	93.1	98.2	89.6	6.2
O=C1Cc2cc(S(=O)(=O)Nc3ccc(N4CCOCC4)cc3)ccc2N1	94.1	9.7	88.0	97.8	92.2	93.8	-10.2
COc1ccccc1NC(=O)CN(c1ccc(C)cc1)S(=O)(=O)c1c(C)n[nH]c1C	101.3	-7.5	102.5	99.4	102.6	91.8	-0.8
CCCN(C(=O)CCNC(=O)c1ccc(Cl)cc1)c1c(N)n(Cc2ccccc2)c(=O)[nH]c1=O	95.8	11.1	98.1	95.3	94.9	91.1	.
COc1ccc(S(=O)(=O)N2CCc3ccccc32)cc1C(=O)N(CC(C)C)C1CCS(=O)(=O)C1 (centres undefined)	95.3	-5.0	86.8	91.9	88.3	87.0	.
COc1ccccc1NC(=O)Nc1cnccn1	95.2	54.1*	98.1	101.2	100.2	105.4	-0.1
NS(=O)(=O)c1ccc(NC(=O)Nc2ccccc2)cc1	98.0	2.6	103.1	106.5	98.7	112.8	-0.8
CCOC(OCC)c1cn(Cc2ccc(C(=O)c3ccccc3)cc2)nn1	98.2	21.4	100.0	101.5	96.5	94.8	.
O=C(Nc1ccc(Cl)cc1Cl)NC1CCN(S(=O)(=O)c2ccc(F)cc2)CC1	124.6	18.8	123.8	117.2	99.5	127.9	.
N#CC(C#N)=c1ccc2c(c1)N1C3=C(CCCC3)CC3CCCCC31N=2 (centres undefined)	107.4	-70.5	110.7	104.5	102.3	108.4	.
CCN(C(=O)Cn1c(=O)oc2ccccc21)c1cccc(C)c1	94.7	6.6	103.0	100.3	97.1	92.0	.
O=C(c1cccc(NC2=NC3CS(=O)(=O)CC3S2)c1)N1CCN(c2ncccn2)CC1 (centres undefined)	96.1	2.8	100.9	96.8	97.5	98.2	-0.8
O=C(NCc1ccc2c(c1)OCO2)c1ccc(Br)cc1	79.7	1.3	97.0	107.9	105.8	102.1	.
CCOC(=O)CSc1ccc2nnc(-c3cccs3)n2n1	91.1	51.0*	102.5	91.5	93.5	85.1	15.7
CCOC(=O)C1(C(F)(F)F)N=C(C(F)(F)F)Nc2ccccc21 (centres undefined)	84.8	56.3*	99.2	87.0	115.9	75.5	1.3
CCOC(=O)c1cc2ccc3ccccc3c2oc1=O	102.9	14.0	102.8	81.4	100.5	87.7	.
O=C(COC(=O)c1ncc(Cl)c(Cl)c1Cl)Nc1cccnc1Cl	79.0	0.6	82.9	93.1	91.8	111.9	.
CC(C)C(C(=O)NC1CCCC1)N(Cc1ccco1)C(=O)CNS(=O)(=O)c1ccccc1 (centres undefined)	103.8	3.4	105.7	103.3	102.5	95.9	.
COc1ccc(NS(=O)(=O)c2cc(C)ccc2C)cc1	91.7	-16.2	98.1	.	94.3	106.0	.
CC1CCC(NC(=O)C2CCC(CNS(=O)(=O)c3cccc4cccnc34)CC2)CC1 (centres undefined)	103.8	8.4	104.8	105.5	101.5	105.5	.
CCN(C[C@H]1N[C@@](Cc2ccccc2)(C(=O)OC)[C@H]2C(=O)N(Cc3ccccc3)C(=O)[C@@H]12)S(=O)(=O)c1ccc(C(C)(C)C)cc1	98.6	-14.8	103.7	101.4	101.4	97.3	15.0
CC[C@@H]1C=C(C(=O)O)[C@H](c2ccc(F)cc2)N1S(=O)(=O)c1ccc(C)cc1	82.5	24.8	79.7	87.6	85.4	86.1	.
Cn1c(NC(=O)c2ccc(C(C)(C)C)cc2)cc(=O)n(C)c1=O	98.6	52.6*	105.4	107.9	102.5	97.4	4.0
SMILES	CIT2 TOR yeast	VLA-4 inh	MEP2 TOR yeast	AGP1 TOR yeast	RPL19A-GFP yeast	LAP4 TOR yeast	VLA-4 mod pick
CCCCc1ccc(NC(=S)NCCc2ccc(F)cc2)cc1	91.4	40.6	92.4	90.6	99.9	98.3	-4.5
O=C(COC(=O)c1ccccc1Cl)NC1CCCCCC1	99.3	-5.8	102.3	100.8	105.9	112.2	-4.9
COc1ccc2c(-c3ccc(OCCN4CCCCC4)cc3)c(-c3ccccc3OC)sc2c1	.	.	.	.	.	.	0.0
COc1ccccc1NC(=O)Cc1ccsc1	93.0	-2.3	101.3	?	99.4	123.1	.
Cc1cc(C)n(/C(=C\N(C)C)C(=O)c2cccc([N+](=O)[O-])c2)n1	98.7	41.7	92.6	87.8	96.7	79.8	-17.5
COc1ccc([C@H]2C(C(=O)O)=C[C@@H](CC3CCCC3)N2S(=O)(=O)c2ccc(C)cc2)cc1OC	88.2	-2.5	100.9	100.5	103.0	100.9	12.8
COC(=O)c1ccc(NC(=O)CN(c2ccc(C)cc2)S(=O)(=O)c2c(C)nn(C)c2C)cc1	101.3	4.5	103.8	108.9	101.0	98.6	4.4
Brc1cc2c(cc1Br)OCCOCCOCCOCCO2	.	14.8	100.2	96.9	92.9	96.8	.
COc1cccc(-c2nc(C(=O)NCCCN3CCOCC3)cc3c2[nH]c2ccccc23)c1	93.1	-1.3	110.1	95.6	90.7	107.0	.
C/C(=N\Nc1ccc(S(N)(=O)=O)cc1[N+](=O)[O-])c1cccnc1	101.1	-1.5	99.9	95.4	104.2	86.3	.
COC(=O)[C@]1(Cc2ccccc2)N[C@H](CN(C)C(C)=O)[C@@H]2C(=O)N(Cc3ccccc3)C(=O)[C@@H]21	85.4	38.9	99.7	95.5	95.3	94.2	2.7
O=C(CCC(=O)c1cccs1)OCC(=O)N1CCN(C(=O)c2ccco2)CC1	98.1	15.8	111.2	97.0	98.4	90.9	.
O=C(COC(=O)c1ccc(Cl)cc1)NCC1CCCCC1	109.8	0.6	104.4	105.3	102.3	103.3	-4.9
O=C(Nc1ccc(Cl)c(Cl)c1)OCc1cnc(Cl)s1	102.7	2.2	106.5	101.8	100.3	95.9	10.0
CCN(C(=O)Cn1c(=O)oc2ccccc21)c1cccc(C(F)(F)F)c1	105.8	-9.6	105.6	103.9	100.4	.	9.1
Cc1ccc(NC(=O)C2CCN(C(=O)c3ccc(Cl)cc3)CC2)nc1	111.3	7.3	120.5	112.7	102.9	110.0	0.4
CC1CCCC(NC(=O)CCNS(=O)(=O)c2ccc(Br)cc2)C1C (centres undefined)	105.3	52.5*	113.6	101.1	98.5	96.2	-2.1
O=C(NCc1ccccc1F)C1CCN(C(=O)c2sccc2-n2cccc2)CC1	101.2	111.3*	103.3	102.8	102.0	99.4	8.6
